Source: the supplement of paper PMC8728848
Shown is part of a subset that was picked to be rich in the strongest signals.

What was measured:
Test in all cases: glycan array binding signal (z-score within array); higher = stronger binding
Conditions in all cases: glycan notation: IUPAC condensed, linker removed; mutation: R201A
Fuc(a1-2)Gal = target: Fuc(a1-2)Gal
In short: (§1)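 Glycan array data were curated from 3228 arrays in the Consortium for Functional Glycomics database and kept only where the protein sequence was available. Glycan names were converted to IUPAC-condensed notation, and columns mapping to the same glycan were averaged. The binding signal is a within-array Z-score, averaged across arrays of the same protein sequence at different concentrations or buffers and across linkers. Negative Z-scores can be read as non-binding.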

[1] = target: Fuc(a1-2)Gal(b1-3)GalNAc(b1-3)Gal(a1-4)Gal(b1-4)Glc
In short: as §1

[2] = target: Fuc(a1-2)Gal(b1-3)GalNAc(b1-4)[Neu5Ac(a2-3)]Gal(b1-4)Glc
In short: as §1

Fuc(a1-2)Gal(b1-4)Glc = target: Fuc(a1-2)Gal(b1-4)Glc
In short: as §1

[3] = target: Fuc(a1-2)[Gal(a1-3)]Gal(b1-3)GlcNAc
In short: as §1

[4] = target: Fuc(a1-2)[Gal(a1-3)]Gal(b1-4)GlcNAc(b1-2)Man(a1-3)[Fuc(a1-2)[Gal(a1-3)]Gal(b1-4)GlcNAc(b1-2)Man(a1-6)]Man(b1-4)GlcNAc(b1-4)GlcNAc
In short: as §1

[5] = target: Fuc(a1-2)[Gal(a1-3)]Gal(b1-4)GlcNAc(b1-3)[Fuc(a1-2)[Gal(a1-3)]Gal(b1-4)GlcNAc(b1-6)]GalNAc
In short: as §1

[6] = target: Fuc(a1-2)[Gal(a1-3)]Gal(b1-4)GlcNAc(b1-6)GalNAc
In short: as §1

[7] = target: Fuc(a1-2)[GalNAc(a1-3)]Gal(b1-4)GlcNAc(b1-2)Man(a1-3)[Fuc(a1-2)[GalNAc(a1-3)]Gal(b1-4)GlcNAc(b1-2)Man(a1-6)]Man(b1-4)GlcNAc(b1-4)[Fuc(a1-6)]GlcNAc
In short: as §1

[8] = target: Fuc(a1-2)[GalNAc(a1-3)]Gal(b1-4)GlcNAc(b1-3)Gal(b1-4)GlcNAc(b1-3)Gal(b1-4)GlcNAc
In short: as §1

[9] = target: Fuc(a1-3)[Gal(b1-4)]GlcNAc(b1-2)Man(a1-3)[Fuc(a1-3)[Gal(b1-4)]GlcNAc(b1-2)Man(a1-6)]Man(b1-4)GlcNAc(b1-4)[Fuc(a1-6)]GlcNAc
In short: as §1

[10] = target: Fuc(a1-3)[Gal3S(b1-4)]GlcNAc
In short: as §1

Fuc(a1-4)GlcNAc = target: Fuc(a1-4)GlcNAc
In short: as §1

Gal(a1-3)Gal(b1-4)GlcNAc = target: Gal(a1-3)Gal(b1-4)GlcNAc
In short: as §1

[11] = target: Gal(a1-3)Gal(b1-4)[Fuc(a1-3)]GlcNAc(b1-2)Man(a1-3)[Gal(a1-3)Gal(b1-4)[Fuc(a1-3)]GlcNAc(b1-2)Man(a1-6)]Man(b1-4)GlcNAc(b1-4)GlcNAc
In short: as §1

[12] = target: Gal(a1-4)Gal(b1-4)GlcNAc(b1-3)Gal(b1-4)Glc
In short: as §1

[13] = target: Gal(b1-3)GlcNAc(b1-2)Man(a1-3)[Gal(b1-3)GlcNAc(b1-2)Man(a1-6)]Man(b1-4)GlcNAc(b1-4)[Fuc(a1-6)]GlcNAc
In short: as §1

[14] = target: Gal(b1-3)GlcNAc(b1-2)Man(a1-3)[GlcNAc(b1-4)][Gal(b1-3)GlcNAc(b1-2)Man(a1-6)]Man(b1-4)GlcNAc(b1-4)GlcNAc
In short: as §1

[15] = target: Gal(b1-4)GlcNAc(b1-3)Gal(b1-3)GalNAc
In short: as §1

[16] = target: Gal(b1-4)GlcNAc(b1-3)Gal(b1-4)Glc
In short: as §1

[17] = target: Gal(b1-4)GlcNAc(b1-3)Gal(b1-4)GlcNAc(b1-3)Gal(b1-4)GlcNAc(b1-3)Gal(b1-4)GlcNAc(b1-3)Gal(b1-4)GlcNAc(b1-2)Man(a1-3)[Gal(b1-4)GlcNAc(b1-3)Gal(b1-4)GlcNAc(b1-3)Gal(b1-4)GlcNAc(b1-3)Gal(b1-4)GlcNAc(b1-3)Gal(b1-4)GlcNAc(b1-2)Man(a1-6)]Man(b1-4)GlcNAc(b1-4)GlcNAc
In short: as §1

[18] = target: Gal(b1-4)GlcNAc(b1-3)Gal(b1-4)GlcNAc(b1-3)Gal(b1-4)GlcNAc(b1-3)Gal(b1-4)GlcNAc(b1-3)Gal(b1-4)GlcNAc(b1-3)Gal(b1-4)GlcNAc(b1-2)Man(a1-3)[Gal(b1-4)GlcNAc(b1-3)Gal(b1-4)GlcNAc(b1-3)Gal(b1-4)GlcNAc(b1-3)Gal(b1-4)GlcNAc(b1-3)Gal(b1-4)GlcNAc(b1-3)Gal(b1-4)GlcNAc(b1-2)Man(a1-6)]Man(b1-4)GlcNAc(b1-4)GlcNAc
In short: as §1

Gal3S6S(b1-4)GlcNAc6S = target: Gal3S6S(b1-4)GlcNAc6S
In short: as §1

Gal6P(b1-4)GlcNAc = target: Gal6P(b1-4)GlcNAc
In short: as §1

GalNAc(a1-3)Gal = target: GalNAc(a1-3)Gal
In short: as §1

[19] = target: GalNAc(b1-3)Gal(a1-4)Gal(b1-4)GlcNAc
In short: as §1

GalNAc3S(b1-4)GlcNAc = target: GalNAc3S(b1-4)GlcNAc
In short: as §1

[20] = target: Glc(a1-6)Glc(a1-6)Glc(a1-6)Glc
In short: as §1

Glc(b1-4)Glc = target: Glc(b1-4)Glc
In short: as §1

GlcA(b1-3)GlcNAc = target: GlcA(b1-3)GlcNAc
In short: as §1

[21] = target: GlcNAc(b1-2)Man(a1-3)[GlcNAc(b1-2)Man(a1-6)]Man(b1-4)GlcNAc(b1-4)[Fuc(a1-6)]GlcNAc
In short: as §1

GlcNAc(b1-3)Fuc = target: GlcNAc(b1-3)Fuc
In short: as §1

GlcNAc(b1-3)Gal = target: GlcNAc(b1-3)Gal
In short: as §1

[22] = target: GlcNAc(b1-3)Gal(b1-4)GlcNAc
In short: as §1

[23] = target: GlcNAc(b1-3)Gal(b1-4)GlcNAc(b1-2)Man(a1-3)[GlcNAc(b1-3)Gal(b1-4)GlcNAc(b1-2)Man(a1-6)]Man(b1-4)GlcNAc(b1-4)[Fuc(a1-6)]GlcNAc
In short: as §1

[24] = target: GlcNAc(b1-4)Gal(b1-4)GlcNAc
In short: as §1

GlcNAc(b1-4)GlcNAc = target: GlcNAc(b1-4)GlcNAc
In short: as §1

[25] = target: GlcNAc(b1-4)GlcNAc(b1-4)GlcNAc
In short: as §1

GlcNAc(b1-6)GalNAc = target: GlcNAc(b1-6)GalNAc
In short: as §1

[26] = target: GlcNAc6S(b1-3)Gal(b1-4)GlcNAc
In short: as §1

[27] = target: Kdn(a2-3)Gal(b1-4)[Fuc(a1-3)]GlcNAc
In short: as §1

Man(a1-2)Man(a1-3)Man = target: Man(a1-2)Man(a1-3)Man
In short: as §1

[28] = target: Neu5Ac(a2-3)Gal(b1-3)GalNAc(b1-4)[Neu5Ac(a2-3)]Gal(b1-4)Glc
In short: as §1

[29] = target: Neu5Ac(a2-3)Gal(b1-3)GlcNAc(b1-2)[Neu5Ac(a2-3)Gal(b1-3)GlcNAc(b1-4)]Man(a1-6)[Neu5Ac(a2-3)Gal(b1-3)GlcNAc(b1-2)Man(a1-3)]Man(b1-4)GlcNAc(b1-4)GlcNAc
In short: as §1

[30] = target: Neu5Ac(a2-3)Gal(b1-3)GlcNAc6S
In short: as §1

Neu5Ac(a2-3)Gal(b1-4)Glc = target: Neu5Ac(a2-3)Gal(b1-4)Glc
In short: as §1

[31] = target: Neu5Ac(a2-3)Gal(b1-4)GlcNAc(b1-2)Man(a1-3)[Neu5Ac(a2-6)Gal(b1-4)GlcNAc(b1-2)Man(a1-6)]Man(b1-4)GlcNAc(b1-4)GlcNAc
In short: as §1

[32] = target: Neu5Ac(a2-3)Gal(b1-4)GlcNAc(b1-3)Gal(b1-4)GlcNAc
In short: as §1

[33] = target: Neu5Ac(a2-3)Gal(b1-4)[Fuc(a1-3)]GlcNAc(b1-3)Gal(b1-4)GlcNAc
In short: as §1

[34] = target: Neu5Ac(a2-6)Gal(b1-4)GlcNAc(b1-2)Man(a1-6)Man(b1-4)GlcNAc(b1-4)GlcNAc
In short: as §1

[35] = target: Neu5Ac(a2-6)Gal(b1-4)GlcNAc(b1-3)Gal(b1-4)GlcNAc(b1-3)GalNAc
In short: as §1

[36] = target: Neu5Ac(a2-6)Gal(b1-4)GlcNAc(b1-6)[Gal(b1-3)GlcNAc(b1-3)]Gal(b1-4)Glc
In short: as §1

B1: OS9 (Arabidopsis thaliana) (protein)
chain: MRGSHHHHHHGMASMTGGQQMGRDLYDDDDKSRLQIFPAHLVGTFSRNNREPKYKIEFLPEDSPFHPGDNLESMVMLDKHGNRFLCYLPKEEKATSGWTSSQQNISTVMMETQQLVKLKTPDELLQPLSEKCLFRQEGWWSYEFCHQKYVRQLHVEDENKIVQEFFLGTFDPEATAAFNQTVSDASTDASQRYHSHVYTNGTTCDLTGSPAEVEVRFVCAETRAMVTSITELSTCKYALTVQCPTLCKHPLFQLEKPVSHTIHCNAIPVEEDATRNKEEQAVDESPKMIADS
- glycan array binding signal (z-score) (Fuc(a1-2)Gal): 0.581
- glycan array binding signal (z-score) [1]: -0.131
- glycan array binding signal (z-score) [2]: -0.246
- glycan array binding signal (z-score) (Fuc(a1-2)Gal(b1-4)Glc): -0.732
- glycan array binding signal (z-score) [3]: -0.124
- glycan array binding signal (z-score) [4]: -0.237
- glycan array binding signal (z-score) [5]: 1.25
- glycan array binding signal (z-score) [6]: -0.223
- glycan array binding signal (z-score) [7]: -0.739
- glycan array binding signal (z-score) [8]: 2.49
- glycan array binding signal (z-score) [9]: 3.48
- glycan array binding signal (z-score) [10]: 0.043
- glycan array binding signal (z-score) (Fuc(a1-4)GlcNAc): 2.18
- glycan array binding signal (z-score) (Gal(a1-3)Gal(b1-4)GlcNAc): -0.929
- glycan array binding signal (z-score) [11]: 0.205
- glycan array binding signal (z-score) [12]: -0.456
- glycan array binding signal (z-score) [13]: -0.307
- glycan array binding signal (z-score) [14]: -0.686
- glycan array binding signal (z-score) [15]: -0.513
- glycan array binding signal (z-score) [16]: -0.35
- glycan array binding signal (z-score) [17]: -0.257
- glycan array binding signal (z-score) [18]: 0.133
- glycan array binding signal (z-score) (Gal3S6S(b1-4)GlcNAc6S): 3.98
- glycan array binding signal (z-score) (Gal6P(b1-4)GlcNAc): -0.208
- glycan array binding signal (z-score) (GalNAc(a1-3)Gal): 1.39
- glycan array binding signal (z-score) [19]: 2.17
- glycan array binding signal (z-score) (GalNAc3S(b1-4)GlcNAc): 2.29
- glycan array binding signal (z-score) [20]: -1.12
- glycan array binding signal (z-score) (Glc(b1-4)Glc): 2.1
- glycan array binding signal (z-score) (GlcA(b1-3)GlcNAc): 1.54
- glycan array binding signal (z-score) [21]: 0.257
- glycan array binding signal (z-score) (GlcNAc(b1-3)Fuc): 0.403
- glycan array binding signal (z-score) (GlcNAc(b1-3)Gal): -0.422
- glycan array binding signal (z-score) [22]: -0.104
- glycan array binding signal (z-score) [23]: 2.59
- glycan array binding signal (z-score) [24]: 0.805
- glycan array binding signal (z-score) (GlcNAc(b1-4)GlcNAc): 8.22
- glycan array binding signal (z-score) [25]: 0.6
- glycan array binding signal (z-score) (GlcNAc(b1-6)GalNAc): -0.498
- glycan array binding signal (z-score) [26]: -0.224
- glycan array binding signal (z-score) [27]: 0.82
- glycan array binding signal (z-score) (Man(a1-2)Man(a1-3)Man): 0.874
- glycan array binding signal (z-score) [28]: -0.662
- glycan array binding signal (z-score) [29]: -1.14
- glycan array binding signal (z-score) [30]: -0.775
- glycan array binding signal (z-score) (Neu5Ac(a2-3)Gal(b1-4)Glc): 2.08
- glycan array binding signal (z-score) [31]: -0.425
- glycan array binding signal (z-score) [32]: 0.1
- glycan array binding signal (z-score) [33]: 1.98
- glycan array binding signal (z-score) [34]: -0.225
- glycan array binding signal (z-score) [35]: 0.709
- glycan array binding signal (z-score) [36]: -0.933
